# In PubChem BioAssay (Tox21):
# Values joined by “and” are separate entries in the source; they are usually repeats but may differ in a detail not shown here. Identical values can stand only once. Some compounds were tested as several samples or in several runs, with calls that do not always agree. Active and inactive are the calls of the source. Where a call stands in place of a potency, no number is given. Unless noted, the call rests on the fitted dose curve; in most records, active means well fitted curve in the direction sought with a large enough effect in the repeat runs; inconclusive means weak or mixed curves; inactive means no such curve, though single readings can be large; an effect the other way counts as inactive or inconclusive.
# Legend:
# [1] = qHTS assay for identifying genotoxic compounds that show differential cytotoxicity against isogenic chicken DT40 cell lines with known DNA damage response pathways - wild type cell line (AID 743012); further: nearly all actives have a fitted effect of over 60% in size; further: potency means the concentration at half of the fitted maximal effect
# How it was run: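 Viability by ATP luminescence (CellTiter-Glo, 30 min RT) after 40 h compound treatment at 37 C/5% CO2, using 300 parental DNA repair-proficient DT40 cells per well.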
# [2] = qHTS assay for identifying genotoxic compounds that show differential cytotoxicity against isogenic chicken DT40 cell lines with known DNA damage response pathways - Rev3 mutant cell line (AID 743014); further: nearly all actives have a fitted effect of over 55% in size; further: potency means the concentration at half of the fitted maximal effect
# [3] = qHTS assay for identifying genotoxic compounds that show differential cytotoxicity against isogenic chicken DT40 cell lines with known DNA damage response pathways - Rad54/Ku70 mutant cell line (AID 743015); further: nearly all actives have a fitted effect of over 60% in size; further: potency means the concentration at half of the fitted maximal effect
# [4] = qHTS assay to identify small molecule antagonists of the androgen receptor (AR) signaling pathway - cell viability counter screen (AID 743033; further: nearly all actives have a fitted effect of over 45% in size; further: potency means the concentration at half of the fitted maximal effect)
# [5] = qHTS assay to identify small molecule antagonists of the androgen receptor (AR) signaling pathway using the MDA cell line - cell viability counter screen (AID 743041; further: nearly all actives have a fitted effect of over 45% in size; further: potency means the concentration at half of the fitted maximal effect)
# How it was run: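 qHTS viability read-out; MDA-kb2 AR-luc; R1881-stimulated; 16 h exposure at 37C, 0% CO2; CellTiter-Fluor, 30 min; fluorescence intensity.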
# [6] = qHTS assay to identify small molecule antagonists of the thyroid receptor (TR) signaling pathway - cell viability counter screen (AID 743064); further: nearly all actives have a fitted effect of over 50% in size; further: potency means the concentration at half of the fitted maximal effect
# How it was run: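 GH3.TRE-Luc rat pituitary cells carrying a TRE-luciferase reporter were treated with compound plus 1 nM T3 (final) for 23.5 h at 37 °C. Viability was then read in the same wells by CellTiter-Fluor fluorescence after a further 30 min.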
# [7] = qHTS assay to identify small molecule antagonists of the thyroid receptor (TR) signaling pathway (AID 743065); further: nearly all actives have a fitted effect of over 55% in size; further: potency means the concentration at half of the fitted maximal effect
# How it was run: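 GH3.TRE-Luc rat pituitary cells carrying two TR response elements driving luciferase were plated for 4 h, given compound plus 1 nM T3 (final), and incubated 23.5 h at 37 C. ONE-Glo luminescence measured reporter inhibition; CellTiter-Fluor fluorescence tracked cytotoxicity.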
# [8] = system: thyroid hormone receptor (rat, GH3 cells); assay: qHTS assay to identify small molecule agonists of the thyroid receptor (TR) signaling pathway (AID 743066; calls by dose curve)
# [9] = biological target: Estrogen receptor (Homo sapiens) (UniProt P03372); assay: qHTS assay to identify small molecule antagonists of the estrogen receptor alpha (ER-alpha) signaling pathway (AID 743069; active means well fitted curve in the direction sought with a large enough effect in the signal ratio in the repeat runs, not every such curve was filed as active; inconclusive means weak or mixed curves, or effect the other way; inactive means no such curve, though single readings can be large or run the other way; the % refers to the signal ratio)
# Sequence of Estrogen receptor (Homo sapiens) (P03372 whole entry, looked up): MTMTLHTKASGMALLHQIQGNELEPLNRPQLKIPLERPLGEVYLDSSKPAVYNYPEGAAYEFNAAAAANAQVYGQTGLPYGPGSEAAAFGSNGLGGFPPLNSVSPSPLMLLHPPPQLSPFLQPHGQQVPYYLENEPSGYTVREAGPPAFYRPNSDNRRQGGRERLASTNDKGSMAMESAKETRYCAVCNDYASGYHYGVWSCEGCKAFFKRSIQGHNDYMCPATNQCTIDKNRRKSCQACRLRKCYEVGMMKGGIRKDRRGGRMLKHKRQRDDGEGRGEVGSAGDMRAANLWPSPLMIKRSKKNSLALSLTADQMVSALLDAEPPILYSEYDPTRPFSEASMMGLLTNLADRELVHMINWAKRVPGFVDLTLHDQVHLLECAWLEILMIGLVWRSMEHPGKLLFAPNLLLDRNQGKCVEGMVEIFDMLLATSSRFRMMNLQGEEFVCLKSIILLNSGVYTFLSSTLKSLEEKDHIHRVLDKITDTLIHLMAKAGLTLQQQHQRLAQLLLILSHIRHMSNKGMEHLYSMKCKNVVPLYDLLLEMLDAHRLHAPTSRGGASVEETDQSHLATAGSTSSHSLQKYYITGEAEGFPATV
# How it was run: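 Screening used a UAS-driven beta-lactamase reporter integrated into HEK293 cells expressing ER-alpha, stimulated with 17beta-estradiol alongside test compounds over 18 hr at 37C; signal came from LiveBLAzer B/G FRET fluorescence.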
# [10] = qHTS assay to identify small molecule antagonists of the estrogen receptor alpha (ER-alpha) signaling pathway - cell viability counter screen (AID 743074; calls by dose curve; further: nearly all actives have a fitted effect of over 45% in size)
# [11] = biological target: Estrogen receptor (Homo sapiens) (UniProt P03372); assay: qHTS assay to identify small molecule agonists of the estrogen receptor alpha (ER-alpha) signaling pathway (AID 743075; calls by dose curve; further: potency means the concentration at half of the fitted maximal effect)
# [12] = biological target: Estrogen receptor (Homo sapiens) (UniProt P03372); assay: qHTS assay to identify small molecule agonists of the estrogen receptor alpha (ER-alpha) signaling pathway using the BG1 cell line (AID 743079); further: nearly all actives have a fitted effect of over 20% in size
# [13] = qHTS assay to identify small molecule antagonists of the estrogen receptor alpha (ER-alpha) signaling pathway using the BG1 cell line (AID 743080; calls by dose curve;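 further: BG1 cells stimulated with 17beta-estradiol alongside compound; nearly all actives have a fitted effect of over 25% in size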; further: potency means the concentration at half of the fitted maximal effect)
# How it was run: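 BG1-Luc-4E2 cells (endogenous full-length ER-alpha, 4xERE luciferase) hormone-starved 5 days in charcoal-stripped FBS, plated 4,000/well for 24 h, then compound plus 17beta-estradiol for 21.5 h at 37 C; ONE-Glo luminescence read.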
# [14] = qHTS assay to identify small molecule antagonists of the estrogen receptor alpha (ER-alpha) signaling pathway using the BG1 cell line - cell viability counter screen (AID 743081);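 further: compound given together with 17beta-estradiol as the ER stimulus; nearly all actives have a fitted effect of over 45% in size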; further: potency means the concentration at half of the fitted maximal effect
# [15] = biological target: Aromatase (Homo sapiens) (UniProt P11511); assay: qHTS assay to identify aromatase inhibitors (AID 743083); further: nearly all actives have a fitted effect of over 55% in size; further: potency means the concentration at half of the fitted maximal effect
# Sequence of Aromatase (Homo sapiens) (P11511 whole entry, looked up): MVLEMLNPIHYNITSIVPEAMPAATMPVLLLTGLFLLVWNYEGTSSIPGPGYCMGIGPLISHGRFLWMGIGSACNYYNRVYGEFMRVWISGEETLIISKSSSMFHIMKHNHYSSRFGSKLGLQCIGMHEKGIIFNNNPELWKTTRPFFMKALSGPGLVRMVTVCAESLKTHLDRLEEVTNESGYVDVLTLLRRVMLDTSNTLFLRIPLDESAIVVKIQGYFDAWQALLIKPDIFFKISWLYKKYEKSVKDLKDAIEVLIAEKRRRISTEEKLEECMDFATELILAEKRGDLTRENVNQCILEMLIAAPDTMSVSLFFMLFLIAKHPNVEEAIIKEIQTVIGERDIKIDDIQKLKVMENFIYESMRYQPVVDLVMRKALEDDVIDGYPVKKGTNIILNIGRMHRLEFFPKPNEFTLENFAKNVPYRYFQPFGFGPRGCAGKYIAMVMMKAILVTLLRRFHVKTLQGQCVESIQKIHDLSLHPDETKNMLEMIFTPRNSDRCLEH
# [16] = qHTS assay to identify small molecule antagonists of the glucocorticoid receptor (GR) signaling pathway - cell viability counter screen (AID 720693); further: nearly all actives have a fitted effect of over 55% in size; further: potency means the concentration at half of the fitted maximal effect
# [17] = biological target: Androgen receptor (Homo sapiens) (UniProt P10275); assay: qHTS assay to identify small molecule antagonists of the androgen receptor (AR) signaling pathway (AID 743035; active means well fitted inhibition curve with a large enough effect in the signal ratio in the repeat runs, not every such curve was filed as active; inconclusive means weak or mixed curves, or effect the other way; inactive means no such curve, though single readings can be large or run the other way; the % refers to the signal ratio)
# Sequence of Androgen receptor (Homo sapiens) (P10275 whole entry, looked up): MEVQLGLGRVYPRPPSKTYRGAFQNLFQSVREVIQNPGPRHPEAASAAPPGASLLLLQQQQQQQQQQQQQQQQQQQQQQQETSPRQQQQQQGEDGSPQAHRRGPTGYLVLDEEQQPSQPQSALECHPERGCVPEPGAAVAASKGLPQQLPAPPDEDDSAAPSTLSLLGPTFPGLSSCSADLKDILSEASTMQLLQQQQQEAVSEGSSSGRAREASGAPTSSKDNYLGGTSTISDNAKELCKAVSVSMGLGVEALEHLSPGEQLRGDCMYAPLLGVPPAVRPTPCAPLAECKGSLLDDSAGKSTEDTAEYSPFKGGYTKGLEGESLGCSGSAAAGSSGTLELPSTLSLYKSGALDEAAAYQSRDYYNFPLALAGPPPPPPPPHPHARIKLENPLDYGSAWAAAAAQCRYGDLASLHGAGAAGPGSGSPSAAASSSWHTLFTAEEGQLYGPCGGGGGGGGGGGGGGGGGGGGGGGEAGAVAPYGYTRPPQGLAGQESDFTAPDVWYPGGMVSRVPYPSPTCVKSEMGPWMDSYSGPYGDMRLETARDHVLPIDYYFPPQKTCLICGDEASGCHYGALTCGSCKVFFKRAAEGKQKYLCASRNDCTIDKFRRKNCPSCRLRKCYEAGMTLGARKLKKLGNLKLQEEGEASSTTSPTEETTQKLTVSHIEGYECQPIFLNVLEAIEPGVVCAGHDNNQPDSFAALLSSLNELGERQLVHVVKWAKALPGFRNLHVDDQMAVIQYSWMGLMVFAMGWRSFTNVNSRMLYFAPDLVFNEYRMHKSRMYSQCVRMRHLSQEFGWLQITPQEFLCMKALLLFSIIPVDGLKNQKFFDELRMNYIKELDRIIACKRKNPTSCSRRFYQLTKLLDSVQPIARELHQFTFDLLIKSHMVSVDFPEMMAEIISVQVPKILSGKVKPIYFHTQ
# How it was run: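 Antagonist mode: AR-bla HEK293 cells co-treated with test compounds and agonist R1881 for 16 h at 37C, 5% CO2. Beta-lactamase activity read as FRET fluorescence after 2 h room-temperature substrate loading.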
# [18] = biological target: Androgen receptor (Homo sapiens) (UniProt P10275); assay: qHTS assay to identify small molecule agonists of the androgen receptor (AR) signaling pathway (AID 743036; active means well fitted activation curve with a large enough effect in the signal ratio in the repeat runs, with a control signal flat, not every such curve was filed as active; inconclusive means weak or mixed curves, or effect the other way; inactive means no such curve, though single readings can be large or run the other way; the % refers to the signal ratio)
# How it was run: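 HEK293 cells stably carrying a UAS-driven beta-lactamase reporter (GeneBLAzer AR-UAS-bla-GripTite) were plated at 2,000 cells/well, rested 4 h at 37C, then exposed to compounds in DMSO for 16 h. LiveBLAzer B/G FRET substrate was added for 2 h at room temperature; fluorescence read.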
# [19] = biological target: Androgen receptor (Homo sapiens) (UniProt P10275); assay: qHTS assay to identify small molecule agonists of the androgen receptor (AR) signaling pathway using the MDA cell line (AID 743040; further: nearly all actives have a fitted effect of over 20% in size); conditions: MDA-kb2 AR-luc cells, MMTV luciferase, 16 h, stronger effect = higher value
# How it was run: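 Agonist activity is measured as luciferase luminescence in human MDA-kb2 cells whose MMTV reporter responds to both AR and GR. Compounds in DMSO incubate 16 h at 37C, 0% CO2, and ONE-Glo is read after 30 min.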
# [20] = biological target: Androgen receptor (Homo sapiens) (UniProt P10275); assay: qHTS assay to identify small molecule antagonists of the androgen receptor (AR) signaling pathway using the MDA cell line (AID 743042; further: nearly all actives have a fitted effect of over 55% in size; further: potency means the concentration at half of the fitted maximal effect)
# How it was run: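 MDA-kb2 cells (human breast carcinoma, stably carrying an MMTV-luciferase reporter responsive to AR and GR) were plated at 3,000 cells/well and preincubated 5 hr at 37C, then given compound plus R1881 agonist for 16 h. ONE-Glo luminescence was read.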
# [21] = activity change: at 70.3 µM (top of the series)
structure (smiles),measurement,setting,value
CCCCN(CCCC)N=O,Potency,[1],inactive
same,Potency,[2],inactive
same,Potency,[3],inactive
same,Potency,[4],inactive
same,Potency,[5],inactive
same,Potency,[6],inactive
same,Potency,[7],inactive
same,Potency,[8],inactive
same,Potency,[9],inactive
same,Potency,[10],inactive
same,Potency,[11],inactive
same,Potency,[12],inactive
same,Potency,[13],inactive
same,Potency,[14],inactive
same,Potency,[15],inactive
C1=Cc2cccc3cccc1c23,Potency,[16],inactive
same,Potency,[1],inactive
same,Potency,[2],60.1 µM (active)
same,Potency,[3],inactive
same,Potency,[4],inactive
same,Potency,[5],inactive
same,Potency,[6],inactive
same,Potency,[7],inactive
same,Potency,[8],inactive
same,Potency,[10],inactive
same,Potency,[14],inactive
same,Potency,[15],inactive
C=CC(=O)OCCO,Potency,[16],inactive
same,Potency,[2],inactive
same,Potency,[3],inactive and 43.3 µM (active)
same,Potency,[4],inactive
same,Potency,[5],inactive
same,Potency,[6],inactive
same,Potency,[7],inactive
same,Potency,[8],inactive
same,Potency,[10],inactive
same,Potency,[14],inactive
CN(C)c1ccc(C(=O)c2ccc(N(C)C)cc2)cc1,Potency,[16],inactive
same,Potency,[1],1.52 µM (active) and 1.37 µM (active)
same,Potency,[2],762 nM (active) and 969 nM (active)
same,Potency,[3],1.35 µM (active) and 1.37 µM (active)
same,Potency,[4],inactive
same,Potency,[5],inactive
same,Potency,[6],30.3 µM (active) and inactive
same,Potency,[7],5.39 µM (active) and 1.09 µM (active)
same,Potency,[8],inactive
same,Potency,[10],inactive
same,Potency,[14],inactive
same,Potency,[15],inactive
C#CCOS(=O)OC1CCCCC1Oc1ccc(C(C)(C)C)cc1 (configuration not stated),Potency,[16],21.9 µM (active)
same,Potency,[1],6.12 µM (active) and 2.73 µM (active)
same,Potency,[2],3.86 µM (active) and 2.17 µM (active)
same,Potency,[3],4.33 µM (active) and 2.43 µM (active)
same,Potency,[4],174 nM (active) and 1.74 µM (active)
same,Potency,[5],4.33 µM (active)
same,Potency,[6],6.86 µM (active)
same,Potency,[7],4.33 µM (active)
same,Potency,[8],inactive
same,Potency,[11],inactive and 2.75 µM [inconclusive] (active)
same,Potency,[13],9.7 µM (active)
same,Potency,[14],27.3 µM (active)
same,Potency,[15],15.4 µM (active) and 6.86 µM (active)
CCOc1cc(Oc2ccc(C(F)(F)F)cc2Cl)ccc1[N+](=O)[O-],Potency,[16],inactive
same,Potency,[1],54.5 µM (active)
same,Potency,[2],inactive
same,Potency,[3],54.5 µM (active)
same,Potency,[4],inactive
same,Potency,[5],inactive
same,Potency,[8],inactive
same,Potency,[9],inactive
same,Potency,[10],inactive
same,Potency,[11],inactive
same,Potency,[13],31 µM (active)
same,Potency,[14],inactive
same,Potency,[15],inactive
O=c1oc2ccccc2c(O)c1C(CC(O)c1ccc(-c2ccc(Br)cc2)cc1)c1ccccc1 (configuration not stated),Potency,[16],23.9 µM (active) and 46.3 µM (active)
same,Potency,[1],inactive
same,Potency,[2],inactive
same,Potency,[4],inactive
same,Potency,[5],inactive
same,Potency,[7],29.8 µM (active) and 57.9 µM (active)
same,Potency,[8],inactive
same,Potency,[10],inactive
same,Potency,[11],inactive
same,Potency,[12],inactive
same,Potency,[13],inactive
same,Potency,[14],inactive
same,Potency,[15],inactive
c1cc(OCC2CO2)ccc1Cc1ccc(OCC2CO2)cc1 (configuration not stated),Potency,[1],13.7 µM (active)
same,Potency,[2],2.44 µM (active) and 1.54 µM (active)
same,Potency,[3],61.4 µM (active) and 15.4 µM (active)
same,Potency,[4],inactive
same,Potency,[17],inactive
same,Potency,[18],inactive
same,Potency,[19]; [21],inactive
same,Potency,[5],inactive
same,Potency,[20],inactive
same,Potency,[6],43.5 µM (active) and 48.6 µM (active)
same,Potency,[7],24.4 µM (active) and 21.7 µM (active)
same,Potency,[8],inactive
same,Potency,[10],inactive
same,Potency,[11],inactive
same,Potency,[12],inactive
same,Potency,[13],inactive
same,Potency,[14],inactive
same,Potency,[15],inactive
N#Cc1cc(Br)c(O)c(Br)c1,Potency,[16],inactive
same,activity change,[19]; [21],-6.84% (active)
same,activity change,[19]; at 70.3 µM (top of the series),-3.58% (inactive)
same,Potency,[5],inactive
same,Potency,[20],61.1 µM (active)
same,Potency,[6],inactive
same,Potency,[7],68.5 µM (active)
same,Potency,[8],inactive
same,Potency,[9],inactive
same,Potency,[10],inactive
same,Potency,[11],inactive
same,Potency,[13],68.5 µM (active) and 52.5 µM (active)
same,Potency,[14],inactive
same,Potency,[15],inactive
c1ccc(P(c2ccccc2)c2ccccc2)cc1,Potency,[16],inactive
same,Potency,[1],55.5 µM (active) and 61.1 µM (active)
same,Potency,[2],12.4 µM (active) and 61.1 µM (active)
same,Potency,[3],19.7 µM (active) and 54.5 µM (active)
same,Potency,[4],inactive
same,Potency,[5],inactive
same,Potency,[6],inactive
same,Potency,[8],inactive
same,Potency,[9],inactive
same,Potency,[10],inactive
same,Potency,[11],inactive
same,Potency,[12],inactive
same,Potency,[13],inactive
same,Potency,[14],inactive
same,Potency,[15],inactive
CCOC(=S)S,Potency,[16],inactive
same,Potency,[1],24.3 µM (active) and 16.3 µM (active)
same,Potency,[2],21.7 µM (active) and 16.3 µM (active)
same,Potency,[3],24.3 µM (active) and 16.3 µM (active)
same,Potency,[4],13.8 µM (active) and 8.26 µM (active)
same,Potency,[6],inactive
same,Potency,[7],51.7 µM (active)
same,Potency,[8],inactive
same,Potency,[10],inactive
same,Potency,[14],inactive
same,Potency,[15],68.6 µM (active) and 58 µM (active)
Cc1cccc(N)c1N,Potency,[16],inactive
same,Potency,[1],inactive and 19.3 µM (active)
same,Potency,[2],19.3 µM (active)
same,Potency,[3],21.7 µM (active)
same,Potency,[4],inactive
same,Potency,[5],inactive
same,Potency,[6],inactive
same,Potency,[7],inactive
same,Potency,[8],inactive
same,Potency,[10],inactive
same,Potency,[14],inactive
same,Potency,[15],inactive
CCCCOCCOP(=O)(OCCOCCCC)OCCOCCCC,Potency,[16],inactive
same,Potency,[2],54.5 µM (active)
same,Potency,[3],48.6 µM (active)
same,Potency,[4],inactive
same,Potency,[5],inactive
same,Potency,[6],54.5 µM (active) and inactive
same,Potency,[7],24.4 µM (active) and 19.3 µM (active)
same,Potency,[8],inactive
same,Potency,[9],inactive
same,Potency,[11],inactive
same,Potency,[12],inactive
same,Potency,[13],inactive
same,Potency,[14],inactive
same,Potency,[15],inactive
CNC(=O)N(C)c1nnc(C(C)(C)C)s1,Potency,[1],inactive
same,Potency,[2],inactive
same,Potency,[3],inactive
same,Potency,[4],inactive
same,Potency,[5],inactive
same,Potency,[6],inactive
same,Potency,[7],inactive
same,Potency,[8],inactive
same,Potency,[9],inactive
same,Potency,[10],inactive
same,Potency,[11],inactive
same,Potency,[12],inactive
same,Potency,[13],inactive
same,Potency,[14],inactive
same,Potency,[15],inactive
